High-throughput results: PubChem BioAssay, National Center for Advancing Translational Sciences (NCATS)
Most compounds without a hit are left out; they make up all but 7.1% or so of the library.
SW480 rerep: inducers of DNA re-replication in SW480 colon cancer cells; SW480 DNA re-replication, Hoechst DNA content imaging, 48 h; Potency, µM (highest dose often 46.1 µM), hits mostly activators; 1.8% of 340,000 active; further: nearly all actives have a fitted effect of over 55% in size
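Compounds, transferred as 23 nL by pin tool, were incubated with cells for 48 hr; DNA content per nucleus was then quantified by Hoechst staining and fluorescence plate imaging.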
ATXN viability: cell viability loss in ATXN counter-screen. AID 651635. Potency, µM (top dose mostly 56.7 µM), most hits filed as cytotoxic. S2 cells (HEK-293 line with an ATXN2-luciferase reporter) viability, CellTiter-Fluor protease fluorescence, 24 h. 0.49% of 400,000 active; further: nearly all actives have a fitted effect of over 40% in size
IL-1B inflam inh: inhibitors of inflammasome signaling (IL-1 beta secretion). activity change, % at 57.5 µM. THP-1 LPS/ATP IL-1B secretion, AlphaLISA, 16 h; active compounds read low. 4.7% of 360,000 active; in the data active means activity change below about -50%; inconclusive means mostly about -30% to -49%
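THP-1 cells pretreated 1 hr with compounds (up to 57.5 uM final), then stimulated with LPS (250 ng/mL final) plus ATP (1.25 mM final); secreted IL-1B measured by AlphaLISA after 16 hr, decreased signal indicating inhibition.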
MCF10A rereplic: inducers of DNA re-replication in MCF 10A breast cells | MCF 10A DNA re-replication, Hoechst nuclear intensity, 48 h | Potency, µM (highest dose often 46.1 µM), actives largely listed as activators | 2.9% of 350,000 active | AID 624296; further: nearly all actives have a fitted effect of over 50% in size
ATXN2 expr inh: inhibitors of ATXN2 expression | 0.72% of 360,000 active | Potency, µM (series often up to 57 µM), hits mostly inhibitors | HEK-293 ATXN2-luciferase reporter, luminescence, 24 h | AID 1745845; further: nearly all actives have a fitted effect of over 55% in size
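ATXN2-luciferase reporter cells (luciferase flanked by upstream and downstream ATXN2 gene portions) were treated 24 h at 37 °C with compounds at up to 57 uM. SteadyGlo luminescence gave expression; GF-AFC fluorescence gave viability.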
PINK1 modulator: modulators of PINK1 expression; PINK1 immunofluorescence, high-content cytometry, 24 h; Potency, µM (highest dose often 76.6 µM), actives largely listed as activators; 0.2% of 410,000 active; AID 624263; active means well fitted activation curve with a large enough effect; inconclusive means small, poorly fitted or top-dose-only effect; cell line not stated here; further: nearly all actives have a fitted effect of over 65% in size
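PINK1 protein, normally rapidly degraded, was detected by immunofluorescence after 24 hour compound treatment of a stable cell line. Titration data (5 concentrations) came from laser-scanning cytometry, with CCCP-treated wells as controls.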
Of the large screens only hits and unclear results are named; the others gave an inactive call; ! = a repeat was not active. Unless noted, the call rests on the fitted dose curve; in most records, active means well fitted curve in the direction sought with a large enough effect; inconclusive means small, poorly fitted or top-dose-only effect, or another doubt; inactive means no such curve, though single readings can be large; an effect the other way counts as inactive or inconclusive.

Cc1coc2cc3oc(=O)c(CCC(=O)N4CCCCC4)c(C)c3cc12	none (no result: SW480 rerep, IL-1B inflam inh, MCF10A rereplic)
O=C(O)c1ccccc1NC(=O)C(Cc1ccccc1)N1C(=O)c2ccccc2C1=O (configuration not stated)	none (no result: ATXN2 expr inh)
COc1ccc(CCN(Cc2cc3cc(C)cc(C)c3nc2Cl)C(=O)C2CC2)cc1	SW480 rerep inconclusive, IL-1B inflam inh -69.2
CC(C)C[C@H](NC(=O)c1nc[nH]c1C(=O)NCC(=O)OC(C)(C)C)C(=O)OC(C)(C)C	ATXN viability inconclusive
C=COC(=O)NC1CCc2cc(OC)c(OC)c(OC)c2-c2ccc(SC)c(=O)cc21 (configuration not stated)	SW480 rerep inconclusive, ATXN viability inconclusive
COc1ccc(OC)c(NC(=O)c2nc(S(=O)(=O)Cc3ccccc3)ncc2Cl)c1	SW480 rerep inconclusive, ATXN viability 18µM, IL-1B inflam inh -102, MCF10A rereplic 1.6µM
COc1cc(C(=O)Nc2ccc3oc(-c4ccccc4)nc3c2)cc(OC)c1OC	ATXN viability inconclusive, ATXN2 expr inh inconclusive (no result: SW480 rerep, IL-1B inflam inh, MCF10A rereplic)
CCOC(=O)Cn1nc(C)c(NC(=O)c2cccc([N+](=O)[O-])c2)c1C	none
COc1cc(C(=O)OCCCN2CCOCC2)ccc1O	none
O=C(Nc1ccc(Cl)c([N+](=O)[O-])c1)ONC1=NCCCCC1	IL-1B inflam inh -53
CC(C=CC(=O)NO)=C[C@@H](C)C(=O)c1ccc(N(C)C)cc1	none (no result: SW480 rerep, ATXN viability, IL-1B inflam inh, MCF10A rereplic, PINK1 modulator)
Cc1cc(C(=O)CN2C(=O)C(=O)N(CCC3=CCCCC3)C2=O)c(C)n1C	none
COCC(C)N1C(=O)Cc2c1nc(N)c1c(N)nc(N3CCN(c4ccccc4F)CC3)c(C#N)c21 (configuration not stated)	SW480 rerep inconclusive, ATXN viability inconclusive, IL-1B inflam inh inconclusive, MCF10A rereplic 12µM, ATXN2 expr inh inconclusive
COc1cccc(C(=O)Nc2ccc3c(cc2=O)[C@@H](NC(C)=O)CCc2cc(OC)c(OC)c(OC)c2-3)c1	SW480 rerep 7.3µM, MCF10A rereplic 5.8µM
CCOC(=O)CC(=O)CSc1nc2c(sc(=S)n2-c2ccccc2)c(=O)[nH]1	MCF10A rereplic 16µM
COc1cc(/C=C2\C(=O)ON=C2c2ccccc2)cc(Br)c1O	SW480 rerep inconclusive, MCF10A rereplic inconclusive
c1ccc2c(Nc3ccc4c(c3)OCCO4)c3c(nc2c1)CCC3	SW480 rerep inconclusive, ATXN viability inconclusive, MCF10A rereplic inconclusive, PINK1 modulator 40µM (no result: ATXN2 expr inh)
CCOC(=O)C1CCN(C(=O)c2c(C)oc3c2C(=O)c2ccccc2C3=O)CC1	SW480 rerep 12µM, ATXN viability inconclusive, IL-1B inflam inh -76, MCF10A rereplic inconclusive, ATXN2 expr inh inconclusive
Cc1ccc(C2N(c3ccccc3)C(=O)N3CCCN23)cc1 (configuration not stated)	SW480 rerep 0.517µM (no result: ATXN2 expr inh)
COc1ccccc1N1CCN(CCNC(=O)Nc2cccc(C)c2C)CC1	SW480 rerep inconclusive, IL-1B inflam inh -86, MCF10A rereplic inconclusive
CCOC(=O)N1CCN(C(=O)CCl)CC1	IL-1B inflam inh -92, MCF10A rereplic inconclusive
CCOC(=O)c1cc2c(C)n(-c3ccc(C)cc3)c(C)c2ccc1=O	SW480 rerep inconclusive, IL-1B inflam inh -66
O=C1N/C(=N\N=C\c2ccccn2)SC1Cc1cccc(SC(F)F)c1 (configuration not stated)	SW480 rerep inconclusive, ATXN viability inconclusive, MCF10A rereplic inconclusive, ATXN2 expr inh 18µM
CCN1CCN(Cc2ccc(NC(=O)c3ccc(C)c(NC(=O)c4ccnnc4)c3)cc2C(F)(F)F)CC1	none
O=C1c2ccccc2S(=O)(=O)N1CCS(=O)(=O)c1ccc(F)cc1	IL-1B inflam inh -76
O=C(O)c1cccc(N/N=C/c2sc(N3CCOCC3)nc2-c2ccccc2)c1	SW480 rerep inconclusive, MCF10A rereplic inconclusive
Cc1ccc(-n2c(O)c(/C=N/Nc3ccc(S(=O)(=O)N4CCOCC4)cc3[N+](=O)[O-])c3ccccc3c2=O)c(C)c1	SW480 rerep inconclusive, ATXN viability inconclusive, IL-1B inflam inh -65, MCF10A rereplic inconclusive, ATXN2 expr inh inconclusive, PINK1 modulator inconclusive
C[C@H](NC(=O)c1nc[nH]c1C(=O)N[C@@H](C)c1ccccc1)C(=O)OC(C)(C)C	none
COc1ccc(Cl)c(-c2cc(C(=O)Nc3ccc(C)c(NS(C)(=O)=O)c3)[nH]n2)c1	ATXN viability inconclusive, ATXN2 expr inh inconclusive (no result: SW480 rerep, MCF10A rereplic)
Cc1cccn2c(=O)c3cc(C(=O)NCCCn4ccnc4)n(C)c3nc12	SW480 rerep inconclusive, IL-1B inflam inh inconclusive, MCF10A rereplic inconclusive, PINK1 modulator inconclusive
COC(=O)[C@@H](Cc1c[nH]c2ccccc12)NC(=O)c1cc(=O)[nH]c2ccccc12	IL-1B inflam inh -98.9
Cc1cccc(NC(=S)N/N=C/c2cccc(O)c2)c1C	SW480 rerep 7.3µM, MCF10A rereplic inconclusive
COc1cc(OC)nc(Nc2nc(C(N)Cc3ccc(Cl)cc3)cs2)n1 (configuration not stated)	IL-1B inflam inh -89, ATXN2 expr inh 32µM (no result: SW480 rerep, ATXN viability, MCF10A rereplic)
COCCNc1ncnc2ccc(-c3ccccc3C)cc12	none (no result: SW480 rerep, ATXN viability, IL-1B inflam inh, MCF10A rereplic, ATXN2 expr inh)
Cc1cnc(-c2cc(N3CCN(C(=O)CCS(C)(=O)=O)CC3)ncc2Cl)c(C)c1	none (no result: SW480 rerep, ATXN viability, IL-1B inflam inh, MCF10A rereplic, PINK1 modulator)
O=C1/C(=N\S(=O)(=O)c2cccs2)C([n+]2ccc(CCCc3ccccc3)cc2)=C([O-])c2ccccc21	SW480 rerep inconclusive
COc1ccc(S(=O)(=O)NCC(c2ccco2)N2CCN(c3ccccc3F)CC2)cc1C (configuration not stated)	none (no result: SW480 rerep, ATXN viability, IL-1B inflam inh, MCF10A rereplic, ATXN2 expr inh)
COc1ccc2c(c1)c(C(=O)OCCN(C)C)c(C)n2C	IL-1B inflam inh -69, MCF10A rereplic inconclusive
CCOC(=O)CSc1n[nH]c(NS(=O)(=O)c2ccccc2C(F)(F)F)n1	IL-1B inflam inh -77
Cn1c(=O)oc2cc(S(=O)(=O)NC(CC(=O)O)c3cccc(Br)c3)ccc21 (configuration not stated)	none (no result: SW480 rerep, ATXN viability, IL-1B inflam inh, MCF10A rereplic, ATXN2 expr inh)
Cc1cc(C)c(NC(=O)CSc2nc3ccccc3nc2N2CCCCC2)c(C)c1	none (no result: SW480 rerep, IL-1B inflam inh, MCF10A rereplic)
O=[N+]([O-])c1cc(S(=O)(=O)Nc2ccccc2)ccc1N1CCN(c2ccccc2)CC1	SW480 rerep inconclusive, ATXN viability inconclusive, IL-1B inflam inh -64, MCF10A rereplic inconclusive, PINK1 modulator inconclusive
CCCOc1ccc(CNC(=O)CN2C(=O)c3cccnc3Oc3ccc(C)cc32)cc1	none (no result: SW480 rerep, ATXN viability, IL-1B inflam inh, MCF10A rereplic, ATXN2 expr inh)
O=C(CI)Nc1cccc2cccnc12	none (no result: SW480 rerep, ATXN viability, IL-1B inflam inh, MCF10A rereplic, ATXN2 expr inh)
O=C(O)c1cccc(N/N=C/C2=C(Cl)c3cc(Cl)ccc3SC2)c1	MCF10A rereplic 8.2µM
CC(C)C(=O)NC(=S)Nc1c(Cl)ccc2nsnc12	MCF10A rereplic 18µM
CCOc1c(Br)cc(CNc2ccc3c(c2)OCCO3)cc1OC	SW480 rerep 5.8µM, MCF10A rereplic 1.3µM
O=[N+]([O-])c1cc(S(=O)(=O)Nc2cccc(C(F)(F)F)c2)ccc1-n1nnc2ccccc21	SW480 rerep inconclusive, MCF10A rereplic inconclusive, PINK1 modulator 22µM
COc1cc2c(cc1OC)CN(C(=O)/C=C/c1ccccc1[N+](=O)[O-])CC2	SW480 rerep 16µM, MCF10A rereplic 13µM
COc1ccc(CNC(=O)C/C(C)=N/NC(=O)c2ccc(OC)cc2OC)cc1	IL-1B inflam inh -55
